About 8,600 (12%) of roughly 69,000 compounds showed an effect of 50% or more. The entries come from a sample that favours strong results as a whole.
The compounds below were run on Plasmodium berghei (assay: Screen against P. berghei liver stage (PbLuc), transformed with Luciferase, at 10uM). Settings: tested at 10 uM.
Assay type: functional, HepG2

Row | SMILES | INHIBITION [%]
1 | Cc1nnc2n1CCN(C(=O)CN1C(=O)CCCc3ccccc31)C2 | 2.82
2 | OCCCNc1nc(O)c2c(n1)-c1ccccc1CC21CCCCC1 | 77.2
3 | O=C(NC1CC1)[C@@H]1CN(Cc2ccc3c(c2)OCO3)C[C@H]2OCC[C@H]21 | 13.7
4 | COc1ccc(C2=CCN(C(=O)C3CCS(=O)(=O)C3)CC2)cc1 (stereo unspecified) | 59.4
5 | CCc1cnc(N2CCc3cc(C(=O)NC)c(N(C)C)nc3CC2)nc1 | 81
6 | COCC(=O)N1CCC(c2cc(-c3ccc(OC)cc3)n[nH]2)C1 (stereo unspecified) | -50.3
7 | Cc1nn(C)c(N2CCOCC2)c1CNC1CCc2ccccc2C1 (stereo unspecified) | 35.7
8 | Cc1nc(CN2C(=O)COC3(CCN(Cc4ccco4)CC3)C2C)cs1 (stereo unspecified) | -4.86
9 | CC(=O)N1CCCC(c2ccnc(Nc3cnccn3)n2)C1 (stereo unspecified) | 42.6
10 | Cc1cc(NCCNc2cccnc2)nc(N)n1 | 36.8
11 | Cc1csc(CNc2nc3c(s2)c(C)nn3C)n1 | 8.03
12 | CCc1cnc(C(C)NC(=O)N2CCCN(CC(F)F)CC2)s1 (stereo unspecified) | -37.8
13 | CC(=O)c1cccc(NC(=O)c2cnc(N3CCN(C)CC3)nc2C)c1 | 7.83
14 | Cc1csc(CN2CC[C@@](O)(C3CCOCC3)[C@H](C)C2)n1 | 9.55
15 | CCN(C)S(=O)(=O)c1ccc(Cl)cc1C#N | 33.2
16 | CC(=O)N1CCC(NC(=O)Cc2nc3nc(C)cc(C)n3n2)CC1 | 4.25
17 | CCCNc1ccc(C(=O)NCCc2cccc(Cl)c2)cn1 | 68.8
18 | CC(=O)N1CCC2(CC1)CC(C(C)C)=NO2 | 25.1
19 | CCc1cccc(OCCn2cccc(C#N)c2=O)c1 | 68.3
20 | O=C(COc1cccc(F)c1)N1C[C@@H](CN2CCCC2)C[C@H](CO)C1 | -1.315
21 | COC(=O)Cn1c(=O)[nH]c2cn(-c3cccc(C)c3)c(=O)n21 | -9.39
22 | Cc1cnn(C2CN(Cc3noc(-c4ccccc4)n3)C2)c1 | 8.77
23 | CC(O)c1cn(Cc2ccc(F)cc2)nn1 (stereo unspecified) | 23.6
24 | O=C(CO)N1CC2(CCN(c3ccccc3)C2)C1 | -34.6

Row | SMILES | INHIBITION [%]
25 | CC(C)(C)SCC(=O)NCCc1csc(N2CCCC2)n1 | 78.2
26 | CCC1=N[C@@]2(CC[C@@H]3CN(Cc4ccccc4C)C[C@@H]32)C(=O)N1C | 46.6
27 | CCC(CNC(=O)Nc1cnn(CC)c1)N1CCc2ccccc2C1 (stereo unspecified) | 7.67
28 | O=C(NCc1cnc2n1CCN(CC1CCOCC1)C2)c1ccno1 | 50.3
29 | Cc1ccc(-c2ncc(CNc3cnccc3CO)s2)cc1 | 80
30 | CCOC(=O)CCCNc1nc(C(C)(C)C)nc2c1cnn2C | 27.9
31 | CN(C)[C@@H]1CN(Cc2ccc(O)cc2)C[C@H]1c1cn(C)c2ccccc12 | 40.9
32 | Cn1c(CN2CCOCC2)nnc1C1CCCN(C(=O)CCC2CC2)C1 (stereo unspecified) | 8.51
33 | CNc1ncc(CN(C)C(=O)c2cccc(-n3cnnc3)c2)cn1 | 28.5
34 | COCCc1ncc(CNC2(c3ccc(Cl)cc3Cl)CC2)cn1 | 34
35 | O=C(COCC1CCCO1)N1CCCN(Cc2ccccc2F)CC1 (stereo unspecified) | 53
36 | N#Cc1cccc(S(=O)(=O)NC(=O)c2csc(-c3ccco3)n2)c1 | 24.3
37 | CN1CCO[C@@H]2CN(S(=O)(=O)c3ccccc3F)CC[C@@H]2C1 | 21.7
38 | CN(Cc1cccs1)C(=O)CS(=O)(=O)Cc1ccc(Cl)c(Cl)c1 | 62.2
39 | COc1cc(S(=O)(=O)N2CCc3ccccc32)cc(C(=O)O)c1OC | 48.2
40 | COc1ccc(OC)c(C2CCN(c3ccc4cc[nH]c4n3)C2)c1 (stereo unspecified) | 79.2
41 | CCc1nc(C)c(CN2CCN(c3ncnc4scc(C)c34)CC2)[nH]1 | 30.5
42 | Cc1nc(CN2CC[C@H]3[C@@H]2CCC(=O)N3c2cnn(C)c2)cs1 | -20.1
43 | COc1ccc(C(=O)C2CCCN(Cc3cnn(C)c3C)C2)c(OC)c1 (stereo unspecified) | 14.3
44 | CN1CCN(Cc2ccccc2CNC(=O)c2ccc(Cl)cc2F)CC1 | 55.4
45 | CCc1nccn1CCC(=O)N1CCCC1c1ccc(F)cc1 (stereo unspecified) | 29.4
46 | CCc1ncc(C(=O)N2CCN(Cc3ncccc3C)CC2)cn1 | 7.25
47 | CCn1c(C)nnc1SCCNc1nc(C)ncc1S(C)(=O)=O | -22.4
48 | CCc1ccc(S(=O)(=O)N2CCCC3(CCCN3S(C)(=O)=O)C2)cc1 (stereo unspecified) | -12.2

Row | SMILES | INHIBITION [%]
49 | Cc1nc(N)cc(C2CCN2CCC(N)=O)n1 (stereo unspecified) | -4.87
50 | Cc1ccc(CN2CC[C@H]3[C@H]2CCN3S(=O)(=O)C2CC2)s1 | 13.7
51 | CC(C)Nc1nc2c(c(NC3CC3)n1)CN(C(=O)c1ccsc1)CC2 | 79.2
52 | CCOc1cc(=O)n2c(c1C(=O)OCc1cccc(C)c1)CCCC2 | 43.8
53 | Cc1nccn1[C@@H]1CC[C@@H](NC(=O)CCCn2cccn2)[C@H]1O | 4.13
54 | CCC[C@H]1CN(S(C)(=O)=O)C[C@@H]1NC(=O)c1ccc(COC)cc1 | 23.9
55 | Cc1nn(C)c2c(N3CCN(C(=O)C(C)C)CC3)ncnc12 | 10.1
56 | CNC(=O)COC1COC2(CCN(Cc3cccnc3OC)CC2)C1 (stereo unspecified) | 40.5
57 | Cc1ccc(C(=O)N2CCO[C@H]3[C@H](OCc4ccccn4)CC[C@@H]32)o1 | -31.3
58 | CC(CNC(=O)Nc1ccc(C#N)cc1)N1CCc2ccccc21 (stereo unspecified) | 40.1
59 | O=C(c1cnccn1)N1C[C@@H](OCc2cccnc2)[C@H]2OCCC[C@H]21 | 14.6
60 | c1cc(CN2C[C@@H]3OCCN(CC4CCCO4)[C@@H]3C2)ccn1 (stereo partly specified) | -1.55
61 | CN1CCCC[C@@H]2[C@H]1[C@@H](c1ccccc1)CCN2C(=O)c1ccncc1 | -4.51
62 | CNC(=O)COc1ccccc1CNC1CCc2nc(C)nn2C1 (stereo unspecified) | -24.4
63 | CCOCCOC(C)C(=O)NCc1cn2cc(Br)ccc2n1 (stereo unspecified) | -27.6
64 | Cc1cc(-c2ccc(=O)n(C3CCN(S(=O)(=O)N(C)C)CC3)n2)c(C)o1 | -25.3
65 | CC(Cn1cncn1)NCc1csc2c1CCCC2 (stereo unspecified) | 51.1
66 | Cc1ccccc1OCCC(=O)OC(C)C(=O)Nc1sccc1C(N)=O (stereo unspecified) | 45.1
67 | CN1N=C(C(=O)N(Cc2ccco2)C2CCCC2)CCC1=O | 46.1
68 | CC(C)C(=O)NC1CCCN(C(=O)c2cc3ccccc3cc2O)C1 (stereo unspecified) | -13.3
69 | CCOc1cc(CNCc2ncc[nH]2)c(Cl)cc1OC(C)C | 33.1
70 | Cc1nn(C)c(C)c1C1COCCN1c1ncncc1Br (stereo unspecified) | 57.7
71 | CCCn1cc(-c2cc(C(=O)N(C)C)c3ccc(C)cc3n2)cn1 | 8.845
